# Source: PubChem BioAssay AID938 (National Center for Advancing Translational Sciences (NCATS), 2007)
# “And” between values parts separate entries of the source, which are not always exact repeats. Equal values may be shown once. About 1,800 (2.5%) of roughly 73,000 compounds were called active. Not shown: some 13% with an inconclusive outcome. The sample holds actives, similar compounds and a random draw of the others, so the mix is not that of the screen. Calls follow the shape of the dose curve; as a rule, active = well fitted activation curve with a large enough effect; inconclusive = small, poorly fitted or top-dose-only effect; inactive = no such curve, though single readings can be large or run the other way. Some compounds were tested as several samples or in several runs, with calls that do not always agree.
# Assay: qHTS Assay for Agonists of the Thyroid Stimulating Hormone Receptor: Activators of Intracellular cAMP Concentrations in Parental HEK 293; also: nearly all actives have a fitted effect of over 55% in size; as to activation: % of control where 0% means no effect
# Conditions: parental HEK293 CNG cAMP sensor, membrane potential fluorescence; series mostly up to 57.1 µM; activation: at the top concentration
# Outline: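 Parental HEK 293 cells stably expressing a cAMP-gated CNG channel were loaded with membrane potential dye containing 100 uM RO 20-1724 for 60 min. Compound added for 30 min; depolarization read as fluorescence intensity at 590 nm.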
# Potency is read from the fitted curve at half-maximal effect.
Structure (SMILES),activation,Potency
CCOC(=O)C1CCN(C(c2cc3cc(C)cc(C)c3[nH]c2=O)c2nnnn2C2CCCCC2)CC1 (centres undefined),14.4% (inactive),–
O=C(CC(Cc1ccccc1)C(=O)O)NCCc1ccc2c(c1)OCO2 (centres undefined),9.45% (inactive),–
Nc1nonc1C(=O)NCCc1ccccc1,-2.18% (inactive),–
O=C(Nc1ccccc1N1CCN(C(=O)c2ccccc2)CC1)c1ccc2c(c1)OCO2,6.57% (inactive),–
CCCOc1ccccc1C1CC(=O)Nc2cc3c(cc21)OCO3 (centres undefined),–,7.94 µM (active)
O=S(=O)(c1cccs1)N1CCN(Cc2ccccc2)CC1,8.66% (inactive),–
CC(C)(C)c1cc(CN2CCN(CCC#N)CC2)cc(C(C)(C)C)c1O,–,7.94 µM (active)
COC(=O)c1ccc(NC(=O)c2ccco2)cc1,8.99% (inactive),–
CSc1nnc(CNC(=O)c2ccccc2)n1-c1ccc(F)cc1,-1.99% (inactive),–
CO[C@H]1COC(=O)[C@@H](C)NC(=O)C/C=C\[C@@H](C)[C@H](OC)COC(=O)C/C=C\[C@@H]1C,2.45% [at 11.4 µM] (inactive),–
COc1cc(-c2nn3c(-c4cccc(C)c4)nnc3s2)cc(OC)c1OC,19.4% (inactive),–
O=C(OCC(COC(=O)c1ccccc1)(COC(=O)c1ccccc1)COC(=O)c1ccccc1)c1ccccc1,20% (inactive),–
Clc1ccccc1-c1cc(NCCN2CCOCC2)ncn1,6% (inactive),–
CN1CCc2nc(-c3ccccc3)c(-c3ccccc3)cc2C1,0.173% [at 11.4 µM] (inactive),–
COc1ccc(C2C3=C(OC(C)=O)c4ccccc4C3=Nc3c2c(=O)n(C)c(=O)n3C)cc1 (centres undefined),–,10 µM (active)
O=C(c1cc(C(F)(F)F)cc(C(F)(F)F)c1)N1CCC2(CCCN(Cc3ccncc3)C2)CC1,20.6% (inactive),–
CCOC(=O)N/N=C1/C[C@@H](O)[C@@H](O)[C@@H]2[C@@H]3C(=O)N(CC)C(=O)[C@H]3CC[C@H]12,2.56% [at 11.4 µM] (inactive),–
O=C(c1ccco1)N1CCN(C(=O)C2c3ccccc3Oc3ccccc32)CC1,14.5% (inactive),–
COc1ccc(C(C(O)C(=O)c2c[nH]c3ccccc23)N2CCN(c3ccccc3)CC2)cc1 (centres undefined),-26.1% (inactive),–
CC(C)CNC(=O)C1CCCN(S(=O)(=O)c2ccc(-n3cnnn3)cc2)C1 (centres undefined),-6.8% (inactive),–
O=C(O)c1ccc(Cl)c(S(=O)(=O)Nc2ccccc2Cl)c1,5.29% (inactive),–
CCC(=O)Nc1ccccc1N1CCN(S(C)(=O)=O)CC1,13% (inactive),–
O=C(c1cccc(F)c1)N1CCC2(CC1)CCN(c1ccccc1)CC2,-0.919% (inactive),–
Cc1ccc(-c2nn(CC(C)(C)C)c3ncnc(N)c23)cc1,-5.59% (inactive),–
Cc1nc2cnc(Nc3ccccc3)nc2n(Cc2ccc(F)cc2)c1=O,26.3% (inactive),–
O=C(Nc1ccccc1)N[C@H]1C[C@H](C(=O)O)Nc2cc(Cl)cc(Cl)c21,8% (inactive),–

Structure (SMILES),activation,Potency
CO[C@H]1COC(=O)CCC[C@@H](C)[C@H](OC)COC(=O)[C@@H](C)NC(=O)C/C=C\[C@@H]1C,4.76% [at 11.4 µM] (inactive),–
Cc1ccc(N2CCN(c3ccc(C)cc3)C2c2ccccn2)cc1,-3.82% (inactive),–
Cc1ccccc1NC(=O)CNc1ccccc1N1CCCCC1,-20.4% (inactive),–
CCC(=O)c1cc2c(cc1NC(=O)c1cccs1)OCCO2,-57.7% (inactive),–
CC(C)N(CCNC(=O)c1ccc(-n2c(=O)c(=O)[nH]c3ccccc32)cc1)C(C)C,-3.64% (inactive),–
COc1ccccc1C(=O)C(O)c1ccccc1OC (centres undefined),7.49% (inactive),–
Cc1ccc(N(CC(O)CN2CCCC2)S(=O)(=O)c2ccccc2)cc1 (centres undefined),9.44% [at 11.4 µM] (inactive),–
COc1ccc(NC(=O)CSc2nnc(-c3cccs3)n2Cc2ccco2)cc1OC,5.77% (inactive),–
O=C(NCc1ccco1)c1nc(-c2ccccc2)n(-c2ccccc2)n1,22.4% (inactive),–
CCOc1ccc(C(CC(=O)O)NC(=O)COc2ccccc2)cc1 (centres undefined),22.8% (inactive),–
COC(=O)Cn1cc(C(=O)c2cccs2)c2ccccc21,18.6% (inactive),–
O=C(CC1N=C2c3ccccc3N=C(SCc3ccccc3Cl)N2C1=O)NCc1ccco1 (centres undefined),–,15.8 µM (active)
O=C(Nc1nc(-c2ccc3c(c2)OCO3)cs1)c1ccncc1,–,20 µM (active)
COc1ccc(CNc2ncncc2-c2ccccc2OC)c(OC)c1,–,25.1 µM (active)
CCC[C@@H]1C[C@@]1(CCC)[C@@H](NC(=O)c1ccccc1)c1ccc(C(=O)OC)cc1,–,7.94 µM (active)
COC(=O)[C@@H](NC(=O)NCc1cccc(OC)c1)C(C)C,7.43% (inactive),–
CCc1ccc2oc(=O)cc(CN3CCCCC3C)c2c1 (centres undefined),–,25.1 µM (active)
O=C(CSc1nnc(-c2cccs2)n1-c1ccccc1)NCc1ccco1,23.2% (inactive),–
O=S(=O)(NCC1CCCO1)c1ccc2ccccc2c1 (centres undefined),28.1% (inactive),–
CCN1CCCC1CNc1ncnc2c1[nH]c1ccc(F)cc12 (centres undefined),10.1% (inactive),–
Cn1c(=O)c2c(nc(CN3CCOCC3)n2Cc2ccccc2)n(C)c1=O,-0.85% (inactive),–
Cc1cc2c(cc1C)NC1=C(N2)O[C@H](c2c[nH]c3ccc(COc4ccccc4)cc23)C1=O,3.07% [at 11.4 µM] (inactive),–
O=C(CN1C(=O)CSc2ncccc21)N1CCOCC1,-3.29% (inactive),–
CCCOc1ccc(NC(=O)C2CCCNC2=O)cc1 (centres undefined),6.39% (inactive),–
CC(C)C(c1nnnn1CCc1ccccc1)N1CCN(C(=O)c2ccco2)CC1 (centres undefined),20.5% (inactive),–
Cc1cc(NC(=O)CN2CCCCC2C)nc2c1c(=O)oc1ccccc12 (centres undefined),1.59% (inactive),–

Structure (SMILES),activation,Potency
CC(=O)OCC1OC(C#Cc2ccccc2Cl)C=CC1OC(C)=O (centres undefined),-0.512% [at 11.4 µM] (inactive),–
c1ccc(-n2nnnc2N2CCOCC2)cc1,-5.36% (inactive),–
Cc1ccc(C(=O)Nc2nnc(-c3ccncc3)s2)o1,-13.3% (inactive),–
Cc1cccc2cc(CN(Cc3ccc4c(c3)OCO4)Cc3nnnn3C3CCCC3)c(=O)[nH]c12,–,31.6 µM (active)
COC(=O)[C@@H]1CC[C@H](C)[C@@H](c2ccc(C)cc2)N1C(=O)c1ccc(/C=N\OC[C@@H](O)COCc2ccco2)cc1,44.4% [at 11.4 µM] (inactive),–
CCCN(CCC)C(=O)C1c2ccccc2Oc2ccccc21,–,12.6 µM (active)
COc1ccccc1-c1nc(NCCNC(C)=O)c2ccccc2n1,8.51% (inactive),–
O=C(O)CC(C(=O)O)C(CC(=O)O)C(=O)O (centres undefined),-7.18% (inactive),–
CCOC(=O)c1sc(NC(=S)n2cc(C)cn2)c(C(=O)OCC)c1C,4.01% (inactive),–
CCc1ccc(NC(=O)CSc2nnc(-c3cnccn3)n2Cc2ccco2)cc1,16.3% (inactive),–
COc1nc(OC)nc(N(C)CCO)n1,-0.636% (inactive),–
O=C(CSc1n[nH]c(-c2cccnc2)n1)Nc1ccnc2ccccc12,17.3% (inactive),–
CO[C@H]1COC(=O)[C@H](Cc2ccccc2)NC(=O)C/C=C\[C@@H](C)[C@H](OC)COC(=O)C/C=C\[C@@H]1C,25.1% [at 11.4 µM] (inactive),–
COc1ccc(C(=O)N2CCC3(CC2)CCN(c2ccccn2)CC3)cc1,14.2% (inactive),–
COCn1c(COc2ccccc2)nc2ccccc21,25.1% [at 11.4 µM] (inactive),–
O=C(Nc1c(-c2ccccc2)nc2c(Br)cc(Br)cn12)c1ccco1,–,20 µM (active)
CCOC(=O)c1nc(-c2ccc3c(c2)OCO3)[nH]c1C,20.4% (inactive),–
CCCCn1c(CCCNC(=O)CC)nc2ccccc21,14.9% (inactive),–
CC(C)CO/N=C1/C[C@@H](O)[C@@H](O)[C@@H]2[C@@H]3C(=O)N(C[C@@H]4CCCO4)C(=O)[C@H]3CC[C@@H]12,4.27% [at 11.4 µM] (inactive),–
CCCOC(=O)c1[nH]c2c(c1C)C(=O)CC(c1cc(OC)c(OC)c(OC)c1)C2 (centres undefined),–,15.8 µM (active)
Cc1cc(N2CCN(Cc3ccc4c(c3)OCO4)CC2)n2ncnc2n1,7.27% (inactive),–
COc1ccc(NS(=O)(=O)c2ccc(NC(=O)C(C)(C(F)(F)F)C(F)(F)F)cc2)nn1,0.701% (inactive),–
Cc1cc(C)c(C#N)c(SCc2ccc3c(c2)OCO3)n1,–,20 µM (active)
O=C1[C@H]2[C@H]3[C@H](O)[C@H](O)C/C(=N/OCc4ccccc4)[C@H]3CC[C@@H]2C(=O)N1Cc1ccccc1,-2.25% [at 11.4 µM] (inactive),–
CCCC(=O)C1=C(N(C)c2ccccc2)CC(C)(C)C(C(=O)OC)C1=O (centres undefined),7.86% (inactive),–
COc1ccccc1-c1nc(NCc2cccs2)c2ccccc2n1,–,25.1 µM (active)

Structure (SMILES),activation,Potency
Cc1cc(C)nc(N2CCN(c3ncnc4c3oc3ccccc34)CC2)n1,8.26% (inactive),–
C[C@@H](C(=O)Nc1ccc2ccccc2c1)[C@@H]1C[C@@]1(C)[C@@H](NC(=O)c1cccnc1)c1ccccc1,26% (inactive),–
O=C(CCSc1ccccc1)NCCSc1ccccn1,15.3% (inactive),–
COc1ccc2c(c1)C(C)=CC(C)(C)N2C(=O)CNCc1ccc2c(c1)OCO2,–,25.1 µM (active)
O=C(Cn1nc(C(F)(F)F)c2c1CCC2)NCc1ccc(F)cc1,14.7% (inactive),–
N#CCCN1CCN(S(=O)(=O)c2ccc(S(=O)(=O)NC3CC3)cc2)CC1,2.86% (inactive),–
COc1ccc(CCn2nnnc2C(c2ccccc2)N2CCN(C)CC2)cc1OC (centres undefined),26.2% (inactive),–
CCSC(C)CC1C/C(=N/O)c2c(C)noc2C1 (centres undefined),24.2% (inactive),–
O=C(Nc1ccc2c(c1)OCCO2)c1ccncc1,9.97% (inactive),–
COCCNc1nc(-n2nc(C)cc2C)nc2sc3c(c12)CCCC3,–,15.8 µM (active)
Cc1ccc(/C(=C/CN2CCCC2)c2ccccn2)cc1,–,inactive and 25.1 µM (active)
O=C(CC1CCCCC1)Nc1c2c(nn1-c1ccc(F)cc1)CS(=O)(=O)C2,–,15.8 µM (active)
CCC/C=C(\CCC)C(NC(=O)Cc1ccccc1)c1ccc(C(=O)OC)cc1 (centres undefined),–,15.8 µM (active)
Cn1c(/C(C#N)=C2/CCCCCN2)nc2ccccc21,8.85% (inactive),–
Cc1cc(NC(=O)Cn2nc(C(F)(F)F)c3c2CCCC3)no1,-0.746% (inactive),–
Fc1ccc2nc(-c3ccccc3)nc(SCc3nnc(-c4ccccc4)o3)c2c1,19.2% (inactive),–
Cc1ccc2nc(S(=O)(=O)O)[nH]c2c1,0.944% (inactive),–
COCCNC(=O)C(c1ccc(C)o1)N(Cc1cccs1)C(=O)c1snc(C(N)=O)c1N (centres undefined),-0.52% (inactive),–
CC(C)[C@H](NC(=O)Nc1ccc(S(N)(=O)=O)cc1)C(=O)O,–,inactive
O=C(NCc1ccco1)c1cc(-c2cccnc2)nc2ccc(Cl)cc12,–,31.6 µM (active)
CCCCCCCCCCCC(=O)O[C@H](CC(=O)O)C[N+](C)(C)C,10.1% (inactive),–
CC(=O)Nc1nonc1-c1nc2ccccc2n1Cc1ccccn1,11.6% (inactive),–
CCc1ccc(-c2nnn(Cc3nn[nH]n3)n2)cc1,16% (inactive),–
CCC(c1nnnn1Cc1ccco1)N(Cc1cc2cc(OC)ccc2[nH]c1=O)C1CCCCC1 (centres undefined),–,10 µM (active)
CCCc1nc2ccccc2c(=O)n1NC(=O)c1c(O)c2ccccc2[nH]c1=O,-13.5% (inactive),–
COc1ccc(-c2nnc(SCC(=O)c3ccco3)n2-c2ccccc2)cc1,11.6% (inactive),–
